We go through 100 molecules from PubChem BioAssay AID1220 (Sanford-Burnham Center for Chemical Genomics, 2008).

Screen size: about 190,000 compounds; about 1,300 (0.68%) were called active. The entries come from a sample that favours actives as a whole. Values without a mark were called inactive. Cut-off read from the data, not from the text of the source: active = inhibition above about 50%; inactive = the rest.

Mannose-6-phosphate isomerase (Homo sapiens), sequence (P34949 whole entry, looked up): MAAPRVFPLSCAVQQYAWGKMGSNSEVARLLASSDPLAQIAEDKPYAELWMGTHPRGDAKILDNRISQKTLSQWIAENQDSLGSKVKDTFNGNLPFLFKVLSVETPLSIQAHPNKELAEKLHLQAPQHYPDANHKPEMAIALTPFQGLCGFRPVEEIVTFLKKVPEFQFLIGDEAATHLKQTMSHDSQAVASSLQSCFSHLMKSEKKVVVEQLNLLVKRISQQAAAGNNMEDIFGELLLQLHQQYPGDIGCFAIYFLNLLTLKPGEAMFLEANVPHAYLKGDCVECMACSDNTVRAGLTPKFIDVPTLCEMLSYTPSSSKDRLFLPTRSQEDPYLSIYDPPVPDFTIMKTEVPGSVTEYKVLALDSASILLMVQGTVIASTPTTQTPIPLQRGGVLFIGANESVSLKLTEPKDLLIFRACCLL

This assay addresses Mannose-6-phosphate isomerase (Homo sapiens) (UniProt P34949). Put plainly: MPI inhibition at elevated mannose 6-phosphate – biochemical, fluorescence intensity, high mannose 6-phosphate, primary screen (AID 1220). To be noted: recombinant PMI enzyme, coupled fluorescence intensity; at 20 µM; stronger effect = higher value.
With `COc1ccc(NC(=O)CC2C(=O)N(CCc3ccccc3)C(=S)N2Cc2cccnc2)cc1` (stereo not given), the inhibition (in general, the change of the read-out against control, counted positive when it falls) was -8.8%.
On to `Cc1cc(NC(=O)c2c(F)cccc2F)n(-c2nc3ccccc3[nH]2)n1`, for which the inhibition was 3%.
On to `CCc1ccc(NC(=S)N2CCCC(C(F)(F)F)C2)cc1` (stereo not given), for which the inhibition was 13.4%.
On to `COC(=O)N/N=C/c1cc(Br)ccc1O`, for which the inhibition is 13.6%.
Under `O=C(CCc1ccccc1)Nc1ccc(N2CCCCC2)cc1` stands 3.5%.
As for `CCSc1nc2ccc(OC)cc2cc1C#N`, the inhibition is 14.3%.
Then `CN(Cc1cccnc1)C(=O)CC1C(=O)NCCN1Cc1ccc(-c2ccccc2)cc1` (stereo not given), with 8.9%.
As to `CC(C)OCCCNc1ncc2c(n1)CC(c1cccs1)CC2=O` (stereo not given), the inhibition was 61.9% (active).
Consider `CN(C)C(=S)Nc1ccc2c(c1)OCO2`, for which the inhibition is 11.8%.
Consider `c1ccc2c(c1)NC1(CCCCC1)n1c-2nc2ccccc21`, for which the inhibition is 8.3%.
Regarding `COC(=O)C1=C(C)N(C)C(=O)NC1c1cc2c(cc1[N+](=O)[O-])OCO2` (stereo not given), the inhibition was 42.7%.
Under `CCOC(=O)C1=C(CSc2nc(CC)c(C)cc2C#N)OC(N)=C(C#N)C1c1ccc(OC)cc1` (stereo not given) stands 52.3% (active).
Then `COC(=O)C1=C(C)N(C)C(=O)NC1c1ccc(O)c(Cl)c1` (stereo not given), with 3.8%; and `COc1ccc(S(=O)(=O)N(C)CC(=O)Nc2ccc(C(N)=O)cc2)cc1OC`, with -13.3%; and `CC(=O)Nc1ccc(NS(=O)(=O)c2cc(C)sc2C)cc1`, with 61.6% (active).
Regarding `O=C(Nc1nc(-c2ccc(Cl)cc2)cs1)NC1CCCCC1`, the inhibition was -7.6%.
Consider `CCc1nn(C(C)C(=O)Nc2cccc(C)c2C)c(=O)c2cc3occc3n12` (stereo not given), for which the inhibition was 6.9%.
As for `Cc1nnc(NC(=O)CSc2nnc(-c3ccc(S(=O)(=O)N4CCCC4)cc3)n2C)s1`, the inhibition is -8.6%.
Take `CN(C)c1cc[nH]c(=O)c1C#N`: the inhibition is 6.4%.
For the molecule `Cc1cccn2c(=O)c(C=Nc3ccccc3)c(NCc3ccco3)nc12`, the inhibition is -12.9%.
With `O=C(CCN1C(=O)C2C3C=CC(C3)C2C1=O)Nc1ccccc1` (stereo not given), the inhibition is -8.2%.
In the case of `COCCCNC(=S)Nc1ccc(C)cc1[N+](=O)[O-]`, the inhibition is 5.7%.
For `O=C(COC(=O)COc1ccccc1[N+](=O)[O-])NC1CCCC1`, the inhibition is -5.1%.
On to `C=CCN1C(=NC(=O)CCC)SC2CS(=O)(=O)CC21` (stereo not given), for which the inhibition is -8.2%.
Take `COc1ccc(CCNC(=O)COC(=O)/C=C/c2cc(OC)c(OC)c(OC)c2)cc1OC`: the inhibition was -0.4%.
Consider `Cc1ccc(S(=O)(=O)c2c(N)n(Cc3ccco3)c3nc4ccccc4nc23)cc1`, for which the inhibition is -3.1%.
Under `O=C(O)c1ccc(COc2ccccc2/C=C2\NC(=O)N(Cc3ccc(F)cc3)C2=O)cc1` stands -7.9%; under `CN(C)c1ccc2c(O)cc(=O)n(C)c2c1`, 56.1% (active).
In the case of `C/C(=N\NS(=O)(=O)c1ccc(C)c([N+](=O)[O-])c1)c1ccc2c(c1)OCO2`, the inhibition is -16.6%.
For `Cc1cccc(NCC(=O)c2c(N)n(C)c(=O)n(C)c2=O)c1C`, the inhibition is 59% (active).
Then `Cn1c(=O)c2cc(S(=O)(=O)NC(C(=O)Nc3cccc(F)c3)c3ccccc3)ccc2n(C)c1=O` (stereo not given), with 1.9%.
As to `Nc1nonc1N1CCCCC1`, the inhibition was 13.1%.
Under `Cn1c(-c2ccccc2)cc(=O)c2ccccc21` stands 2%.
Under `c1ccc(N2CCN(c3cnc4ccccc4n3)CC2)cc1` stands 5%.
On to `Cc1ccc(C2C(C#N)=C(N)SC(N)=C2C#N)o1`, for which the inhibition was -7.3%.
Consider `Cc1cccc(C(=O)NCCc2nnc(SCC(=O)Nc3nc(C)cs3)n2C)c1`, for which the inhibition is 4%.
Turning to `CC1(C)CC(=O)C(C2c3ccccc3S(=O)(=O)c3ccccc32)C(=O)C1`, the inhibition was -5.8%.
Regarding `Cc1cc([N+](=O)[O-])ccc1NC(=O)C[n+]1ccc(N(C)C)cc1`, the inhibition was -1.5%.
Then `Cc1cc(C)nc(N2N=C(C(C)(C)C)CC2=O)n1`, with -15%; and `Cc1c(Cl)c(C(=O)Nc2nc3ccccc3n2CCN2CCCCC2)nn1C`, with 55.1% (active); and `O=C(O)CCCN1C(=O)/C(=C\c2ccco2)SC1=S`, with 60.3% (active).
As for `O=[N+]([O-])c1ccc(Oc2cccc(F)c2)c2ccncc12`, the inhibition was -0.7%.
Regarding `COc1ccc(-n2cc(CNCC3CCOCC3)c(-c3cccc(F)c3)n2)cc1`, the inhibition is 4.6%.
Take `COc1cc2c(cc1NC(=O)CSc1ccccn1)oc1ccccc12`: the inhibition was 4.8%.
With `N#Cc1cc(Cl)c(N2CCOCC2)cc1C#N`, the inhibition was -7.2%.
Consider `O=C(N/N=C/c1ccc(-c2ccccc2[N+](=O)[O-])o1)[C@H]1C[C@@H]1c1ccccc1`, for which the inhibition is 63.4% (active).
`COC(=O)c1sccc1NC(=S)Nc1cc(OC)ccc1OC`: the inhibition is 41.2%.
Under `CCOC(=O)/C(C(=O)Nc1ccc(Br)cc1)=C1/NC(C)(C)Cc2ccccc21` stands 3.4%; under `CCC(=O)Nc1cccc(C(=O)/C=C/c2ccc(F)cc2)c1`, 9.5%; under `Cc1ccc(-n2c(C)c3c(C)nnc(C)c3c2C)cc1N`, 44.2%.
In the case of `CCCC(=O)NC(c1cccs1)c1cc([N+](=O)[O-])c2cccnc2c1O` (stereo not given), the inhibition is 55.7% (active).
Regarding `CCOC(=O)/C(=C/c1ccc(OC(=O)c2ccncc2)cc1)C(C)=O`, the inhibition is 61.4% (active).
`CCc1ccccc1NC(=O)Nc1ccc(F)cc1F`: the inhibition was -2.1%.
For the molecule `CC(=O)Nc1ccc(S(=O)(=O)Nc2nc3ccccc3nc2N2CCCCCC2)cc1`, the inhibition is 2.2%.
For `CC1(C)CC2CC(C)(CN2Cc2c(O)ccc3ccccc23)C1` (stereo not given), the inhibition is 66.3% (active).
As for `CCOC(=O)N1CCC(NC(=O)c2ccc3c(c2)N(C)CCS3)CC1`, the inhibition is 55.2% (active).
As to `CCN1C(=O)/C(=C/c2ccc(C)o2)N(C)C1=S`, the inhibition was 28%.
With `Cn1c2c(c(=O)n(C)c1=O)[C@@]1(C(=O)Nc3ccccc31)C(C#N)=C(N)O2`, the inhibition was 54.6% (active).
Take `Cc1ccnc(NS(=O)(=O)c2ccc(NC(=O)C3COc4ccccc4O3)cc2)n1` (stereo not given): the inhibition is -9.4%.
`Oc1ccc2ccccc2c1CNn1cnnc1`: the inhibition was 3.1%.
With `CCOC(=O)c1ccc(NC(=S)N(CCN2CCCCCC2)Cc2cccs2)cc1`, the inhibition was 2.9%.
For the molecule `COc1ccc(CCNC2CC(=O)N(CCc3ccc(OC)c(OC)c3)C2=O)cc1OC` (stereo not given), the inhibition was 1.6%.
Take `COCCNC(=O)C1=NOC(Cn2cc(C#N)c(=O)n(C)c2=O)C1` (stereo not given): the inhibition is 5.3%.
Consider `Cc1cccc(NS(=O)(=O)c2ccc(Br)s2)n1`, for which the inhibition was -4.4%.
Consider `COc1ccc(NC(=S)NCCN2CCOCC2)cc1`, for which the inhibition is -3.1%.
Consider `COc1ccc([N+](=O)[O-])cc1N(CC(=O)NC1CCCC1)S(C)(=O)=O`, for which the inhibition was -1.4%.
As for `c1ccc(COc2cccc(CNCc3ccccn3)c2)cc1`, the inhibition was -10.4%.
As to `CCC(=O)NC(c1ccc(OC)c(OC)c1)c1cc(Cl)c2cccnc2c1O` (stereo not given), the inhibition was 41.1%.
Then `Cc1ccc2cccc(O)c2[n+]1[O-]`, with 53.5% (active).
Turning to `Cc1cc(C(=O)CSCCCn2c(=O)[nH]c3ccccc32)c(C)n1C`, the inhibition is -21.9%.
With `CCN1C(=O)C(C)S/C1=N\S(=O)(=O)c1ccc(Cl)s1` (stereo not given), the inhibition was -0.5%.
With `O=S(=O)(NCc1ccncc1)c1ccccc1`, the inhibition was -9.4%.
With `COC(=O)C1=C2SC(C)C(=O)N2C(N)=C(C#N)C1c1ccc(OC)c(OC)c1` (stereo not given), the inhibition is 51.3% (active).
With `CC1(C)Cc2ccccc2C(/C(=N/O)C(N)=O)=N1`, the inhibition was 5.1%.
Under `Clc1ccccc1Cc1noc(CN2CCCCC2CCc2ccccn2)n1` (stereo not given) stands 16.4%; under `Nn1cnnc1N/N=C/c1ccc(Cl)c([N+](=O)[O-])c1`, 60.2% (active); under `COc1cc(NCCCCCCCN)c2ncccc2c1`, 50.3% (active).
With `CCOC(=O)/C(C#N)=C/c1ccc(OC)c(OC)c1`, the inhibition was 5%.
As to `CC(C)(C)c1ccc(NC(=O)CNC2CCCc3ccccc32)cc1` (stereo not given), the inhibition was -3.2%.
Consider `CCNc1ccc(C(=O)OCC)cc1NC(=O)c1cccc(N(C)C)c1`, for which the inhibition is 6.9%.
Then `COc1ccc(Oc2ccccc2C#N)cc1`, with 4.7%.
Take `COc1cc([C@H](Cc2ccccc2)NC(C)=O)oc(=O)c1`: the inhibition is 53.9% (active).
Then `CN(C)c1ccc(/C(=N\O)c2ccccc2)cc1`, with 5.9%; and `O=C(c1ccccc1[N+](=O)[O-])N1CCCN(C(=O)c2ccccc2[N+](=O)[O-])CC1`, with -6.8%.
As to `Oc1ccc(C=NC2CCCCC2)c(O)c1`, the inhibition was 29%.
In the case of `CCOc1cc(NC(=S)NCC2CCCO2)c(OCC)cc1NC(=O)c1cccc(C)c1` (stereo not given), the inhibition is 17%.
Then `O=C(NCc1cccs1)N[C@@H](Cc1ccccc1)C(=O)O`, with -2.3%; and `Cc1ccc(/C=C2\C(=O)ON=C2c2ccccc2)o1`, with 5.3%.
Take `Cn1c2ccccc2c(=O)n2c(=O)c3ccccc3cc12`: the inhibition is 54.4% (active).
As for `CN(Cc1cc(=O)n2ccsc2n1)c1ccccc1`, the inhibition was -17.6%.
Regarding `COc1cc(/C=C2\CCc3ccccc3C2=O)cc(OC)c1OC`, the inhibition is 23.9%.
`Brc1ccc2[nH]ncc2c1`: the inhibition was -2.5%.
As for `O=C(c1ccc(-c2ccccc2)cc1)N1CCC(C(=O)N2CCCC2)CC1`, the inhibition is 5.4%.
Turning to `O=C1CN(CC(=O)Nc2cccc(Cl)c2Cl)c2ccccc2N1`, the inhibition was -43.6%.
Take `Cc1ccc(N2C(=O)NC(NC(=O)C(C)(C)C)(C(F)(F)F)C2=O)cc1` (stereo not given): the inhibition is 4.9%.
Under `CCOC(=O)C1=C(C)NC(C)=C(C(=O)OCC)C1C(=O)OCC(N)=O` stands -7.6%; under `CCc1c(C(C)S(=O)(=O)c2ccc(C)cc2)[nH]c(=O)n1-c1ccc(OC(F)(F)F)cc1` (stereo not given), -28.2%; under `Cc1nn(-c2ccccc2)c2c1C1(C(=O)N(C)c3ccccc31)C(C#N)=C(N)O2` (stereo not given), 21.9%.
Regarding `CNC(=O)C(=O)NCCCN1CCOCC1`, the inhibition was -4.4%.
Under `CN(CCO)c1nc(N)c2c(N)nc3c(c2c1C#N)CC(=O)N3Cc1cccs1` stands 33.7%.
